Measured values published in PubChem BioAssay (NCI).
Compounds without any hit were thinned out: in the full panel of roughly 83,000, 20% have a hit.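 Percent growth is the endpoint: 0 to 100 indicates growth inhibition (40 means 60% inhibition), 0 means no net growth, and negative values indicate cell death.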 Calls of active or inactive are those of the source. How the source made its calls: active means growth percent below 10; inactive means the rest.

Experiments:
Assay in all cases: NCI-60 one-dose screen, 48 h (100 = growth as untreated, 0 = no growth, -100 = all killed)
Details in all cases: 10 µM
[1] = test system: SK-MEL-2 melanoma
[2] = test system: EKVX NSCLC
[3] = test system: TK-10 renal
[4] = test system: ACHN renal
[5] = test system: CCRF-CEM leukemia
[6] = test system: MOLT-4 leukemia
[7] = test system: SR leukemia
[8] = test system: RPMI-8226 leukemia
[9] = test system: OVCAR-8 ovarian
[10] = test system: OVCAR-5 ovarian
[11] = test system: SK-OV-3 ovarian
[12] = test system: OVCAR-3 ovarian
[13] = test system: HS 578T breast
[14] = test system: NCI/ADR-RES ovarian
[15] = test system: UO-31 renal
[16] = test system: CAKI-1 renal
[17] = test system: A498 renal
[18] = test system: OVCAR-4 ovarian
[19] = test system: IGROV1 ovarian

Measured: growth

CCOc1ccccc1/C=N/N1CCCCCC1
inactive: [1] 113% | [2] 96.7% | [3] 104% | [4] 104% | [5] 100% | [6] 97.7% | [7] 89.3% | [8] 110% | [9] 103% | [10] 107% | [11] 95.9% | [12] 97.1% | [13] 96% | [14] 100%

Clc1nc2ccc(Br)cc2cc1-c1nc2ccccc2[nH]1
inactive: [1] 120% | [2] 50.3% | [15] 79.7% | [16] 84.2% | [17] 39.9% | [5] 72.9% | [6] 47.2% | [7] 92.3% | [8] 70.4% | [9] 88.2% | [10] 108% | [18] 65.3% | [11] 54.8% | [19] 80.1% | [12] 95.5% | [13] 47.8% | [14] 92.9%
active: [4] 2.34%

NC(N)=N/N=C(\c1ccccc1)C(O)c1ccccc1 (stereo unspecified)
inactive: [1] 101% | [2] 103% | [15] 81.1% | [3] 94.2% | [4] 109% | [5] 92.7% | [6] 99.9% | [7] 95.9% | [8] 94.5% | [9] 105% | [10] 112% | [18] 105% | [11] 94.2% | [19] 100% | [12] 111% | [14] 111%

O=C(Nc1cc([N+](=O)[O-])c2[nH]c(=O)c3ccccc3c2c1)C(F)(F)F
inactive: [1] 106% | [2] 67.1% | [15] 54.5% | [3] 84% | [4] 58.6% | [16] 89.1% | [5] 72.8% | [6] 55.2% | [7] 52.3% | [9] 77.2% | [10] 104% | [18] 92.6% | [11] 81.2% | [19] 93.6% | [13] 105%

CC1C(=NC(=O)c2cnccn2)C(C)C(c2ccc(Cl)cc2)NC1c1ccncc1 (stereo unspecified)
inactive: [1] 104% | [2] 88.6% | [3] 130% | [4] 91.5% | [17] 115% | [6] 78.5% | [8] 69.1% | [9] 88.3% | [10] 103% | [18] 122% | [11] 94.4% | [14] 90.3%

CC(C)(C)OC(=O)N1CCc2c(sc3ncnc(N/N=C/c4cccc5ccccc45)c23)C1
inactive: [1] 49.4% | [3] 36.9% | [16] 24.2% | [6] 14.4% | [7] 24.1% | [9] 27.6% | [10] 31.8% | [18] 33.4% | [11] 37% | [19] 26.9% | [12] 46.4% | [13] 17.2%
active: [2] 8.53% | [15] -8.22% | [4] 6.63% | [17] 4.77% | [8] 2.4% | [14] 8.76%

O=C(NCCNC(=O)c1ccc(F)cc1)Nc1ccc(-n2cc(-c3ccncc3)c(-c3ccc(Cl)c(O)c3)n2)cc1
active: [1] -11.4% | [4] 9.32% | [17] -24.2% | [5] 7.35% | [6] 8.22% | [7] -0.62% | [8] -35.6% | [9] 4.62% | [11] -8.18% | [12] 3.59%
inactive: [2] 11.8% | [15] 16.9% | [3] 12.3% | [10] 27.8% | [18] 37.1% | [19] 20.4% | [13] 16.6% | [14] 77.4%

CCC(C)[C@H](NC(C)=O)C(=O)N[C@@H](CCCNC(=N)N)C(=O)N[C@@H](CCCCN)C(=O)N[C@@H](CC1CCC(O)CC1)C(=O)NC(C(=O)N[C@@H](CCSC)C(=O)N[C@@H](CCCNC(=N)N)C(=O)N[C@@]1(C)CCC/C=C\CCC[C@@](C)(C(=O)NC(C(=O)N[C@@H](CCC(=O)O)C(=O)N[C@@H](CC(C)C)C(=O)N[C@H](C(=O)N[C@@H](CCC(=O)O)C(N)=O)C(C)C)[C@@H](C)O)NC(=O)[C@H](CCC(N)=O)NC(=O)[C@H](CC(C)C)NC(=O)[C@H](CC(C)C)NC1=O)[C@@H](C)O (stereo partly specified)
inactive: [1] 100% | [2] 99.5% | [15] 106% | [3] 96.4% | [4] 106% | [16] 99.4% | [17] 120% | [6] 97.3% | [7] 98.5% | [8] 95% | [9] 98.4% | [10] 115% | [18] 100% | [11] 98.4% | [19] 100% | [14] 108%
active: [13] -7.65%

COc1ccc(/C=C2\CCCC3=C2N=C2SC(C)=CN2C3c2ccc(OC)cc2)cc1 (stereo unspecified)
inactive: [1] 98.6% | [2] 99.4% | [15] 82.1% | [3] 116% | [4] 106% | [16] 96.4% | [17] 76.8% | [6] 103% | [7] 100% | [8] 71.2% | [9] 95.2% | [10] 105% | [18] 97% | [11] 101% | [19] 111% | [12] 102% | [13] 91% | [14] 96.3%
